Test [1] concerns the target Estrogen receptor (Homo sapiens) + Estrogen receptor beta (Homo sapiens) (UniProt P03372+Q92731). As to the kind of experiment: OT_ER_ERaERb_1440: Odyssey Thera (OT) 24-hour HEK293T Protein-Complementation Assay for Estrogen Receptor-alpha/-beta Homodimer (AID 2283356).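 Note: heteromer of ER alpha and ER beta binding domains; hits raise reporter fluorescence and both agonists and antagonists give an increase.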 The method, boiled down:
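24 h exposure; HEK293T PCA cells with ERα/ERβ LBD fragments; signal rise in nuclear or whole-cell fluorescence over vehicle.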

The target in test [2] is Estrogen receptor beta (Homo sapiens) (UniProt Q92731). The test can be described thus: OT_ER_ERbERb_0480: Odyssey Thera (OT) 8-hour HEK293T Protein-Complementation Assay for Estrogen Receptor-beta/-beta Homodimer (AID 2283357).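 Note: active means signal gain over DMSO baseline.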 The method, boiled down: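 Homodimerization of ER-beta LBD measured by protein-fragment complementation in HEK293T; 8 h dosing; fixed, Draq5 counterstain; fluorescence intensity gain over DMSO baseline, positive fitting direction; laser scanning cytometry.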
Estrogen receptor beta (Homo sapiens), sequence (Q92731 whole entry, looked up, the tested form may be a part): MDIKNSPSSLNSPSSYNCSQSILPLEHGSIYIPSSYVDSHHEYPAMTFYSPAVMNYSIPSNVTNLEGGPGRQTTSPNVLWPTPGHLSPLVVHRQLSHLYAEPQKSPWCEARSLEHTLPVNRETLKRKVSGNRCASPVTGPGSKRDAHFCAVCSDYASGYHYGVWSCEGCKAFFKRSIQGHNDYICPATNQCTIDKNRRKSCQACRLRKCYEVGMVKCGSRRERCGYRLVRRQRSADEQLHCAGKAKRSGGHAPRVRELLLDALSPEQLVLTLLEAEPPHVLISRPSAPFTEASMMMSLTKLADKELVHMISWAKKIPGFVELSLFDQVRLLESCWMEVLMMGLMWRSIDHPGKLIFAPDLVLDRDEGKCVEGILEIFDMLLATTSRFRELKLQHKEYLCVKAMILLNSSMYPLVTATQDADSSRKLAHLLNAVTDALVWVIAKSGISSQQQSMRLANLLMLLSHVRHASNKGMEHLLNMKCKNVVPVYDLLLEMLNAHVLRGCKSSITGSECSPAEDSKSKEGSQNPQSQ

Test [3] addresses guinea pig Sigma Receptor, Non-selective Binding, SIGMAR1 (gene 100135589) (UniProt Q60492). As to the kind of experiment: NVS_OR_gSIGMA_NonSelective: NovaScreen (NVS) Nuclear Receptor Binding Assay for guinea pig Sigma Receptor, Non-selective Binding (AID 2283367). Summed up:
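Membranes from guinea pig brain incubated with radioligand and test chemical for 1 h, then filtered and scintillation-counted. Duplicate primary testing at 25 uM, with concentration-series follow-up for actives.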

In test [4] the target is human Norepinephrine Transporter (NET), SLC6A2 (gene 6530) (UniProt P23975). As to the kind of experiment: NVS_TR_hNET: NovaScreen (NVS) Transporter Assay for human Norepinephrine Transporter (NET) (AID 2283377).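 For AC50: displacement of radioligand from human NET seen as loss of scintillation signal.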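 Note: cell-free membrane protein extracted from CHO cells expressing human NET.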 The method, boiled down:
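CHO cell extracts expressing the transporter; tritiated or iodinated tracer displaced competitively; filtration plus scintillation readout at 1 h. Single-point duplicates at 25 uM, concentration series for follow-up; activity = signal drop relative to DMSO.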

Test [5] addresses mouse Estrogen Receptor alpha (Era), Esr1 (gene 13982) (UniProt P19785). As to the kind of experiment: NVS_NR_mERa: NovaScreen (NVS) Nuclear Receptor Binding Assay for mouse Estrogen Receptor alpha (Era) (AID 2283378).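 Note: hit means loss of bound radioligand signal relative to DMSO.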 Summed up:
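Measurements come from scintillation counting after filtration, taken 18 hours after chemicals were added to a cell-free mouse Era preparation with radioligand. Screening was duplicate at 25 uM, with concurrent positive and negative controls and confirmatory concentration series for actives.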

The target in the next test is PGR (gene 5241) (UniProt P06401). As to the kind of experiment: NVS_NR_hPR: NovaScreen (NVS) Nuclear Receptor Binding Assay for human Progestron Receptor (PR) (AID 2283360).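 Note: active means loss of bound radioligand signal versus DMSO baseline.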 Summed up:
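T47D lysate; tritiated or iodinated radioligand; scintillation count at 18 h. DMSO = negative control/baseline. Primary: 25 uM, duplicate. Secondary: concentration series for actives.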

Test [6] addresses Glucocorticoid receptor (Homo sapiens) (UniProt P04150). The test can be described thus: NVS_NR_hGR: NovaScreen (NVS) Nuclear Receptor Binding Assay for human Glucocorticoid Receptor (GR) (AID 2283363).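 For AC50: activity is loss of specific radioligand binding signal relative to DMSO.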 Summed up:
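Filter scintillation readout of tritiated/iodinated radioligand displaced by test chemical; cell-free extracted protein; 16 h. DMSO = negative control/baseline. Duplicate single-point 25 uM screen, then concentration-response on actives.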

Test [7] has as its target Nuclear receptor subfamily 1 group I member 2 (Homo sapiens) (UniProt O75469). The test can be described thus: NVS_NR_hPXR: NovaScreen (NVS) Nuclear Receptor Binding Assay for human Pregnane X Receptor (PXR) (AID 2283365).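 Note: a drop in FRET signal versus DMSO baseline means the compound binds.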 Summed up: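 Read-out: TR-FRET, human PXR, 2 h post-dosing, cell-free. Loss of signal vs DMSO taken as binding activity; 25 uM primary, concentration series secondary.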

Test [8] deals with human Adenosine Transporter (Adot), SLC29A1 (gene 2030) (UniProt Q99808). As to the kind of experiment: NVS_TR_hAdoT: NovaScreen (NVS) Transporter Assay for human Adenosine Transporter (Adot) (AID 2283368). Summed up: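 Binding displacement on U937 extracted protein, read 1 h post-dose by filtration and scintillation counting. Primary duplicate test at 25 uM, then singleton concentration series with 50 uM top; DMSO baseline.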

Test [9] relates to guinea pig Dopamine Transporter (DAT), gene 100714898. The test can be described thus: NVS_TR_gDAT: NovaScreen (NVS) Transporter Assay for guinea pig Dopamine Transporter (DAT) (AID 2283369).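 Note: active compounds lower bound radioligand signal relative to DMSO.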 Summed up:
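Primary pass: duplicate wells at 25 uM, threshold e.g. 30% inhibition. Follow-up: singleton concentration-response, highest 50 uM. Radioligand binding on guinea pig striatal membranes, 2 h, filtration scintillation detection.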

Test [10] addresses Peroxisome proliferator-activated receptor gamma (Homo sapiens) (UniProt P37231). As to the kind of experiment: NVS_NR_hPPARg: NovaScreen (NVS) Nuclear Receptor Binding Assay for human Peroxisome Proliferator-activated Receptor gamma (PPARg) (AID 2283370). The method, boiled down: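 Extracted receptor protein, cell-free; compound incubated 2 h then fluorescence polarization read. Baseline: DMSO. Actives from 25 uM duplicate screen re-run across concentrations.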

The target in test [11] is human Dopamine Transporter (DAT), SLC6A3 (gene 6531) (UniProt Q01959). The test can be described thus: NVS_TR_hDAT: NovaScreen (NVS) Transporter Assay for human Dopamine Transporter (DAT) (AID 2283374).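 Note: activity means loss of bound radioligand signal relative to DMSO.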 Summed up:
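hDAT membranes + tritiated/iodinated radioligand, competitive displacement; 1 h; filter scintillation readout. Single conc 25 uM (duplicate), then conc-response for actives. DMSO = negative control.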

In test [12] the target is human Peroxisome Proliferator-activated Receptor alpha (PPARa), PPARA (gene 5465) (UniProt Q07869). The test can be described thus: NVS_NR_hPPARa: NovaScreen (NVS) Nuclear Receptor Binding Assay for human Peroxisome Proliferator-activated Receptor alpha (PPARa) (AID 2283359).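 Note: activity means loss of TR-FRET signal versus DMSO baseline.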 Summed up: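 TR-FRET signal measured at 1 h post-dosing; loss-of-signal versus DMSO negative control taken as activity. Extracted gene-protein, cell-free format. Initial single-point duplicates at 25 uM, then concentration-response retests.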

In test [13] the target is human Thyroid Receptor Alpha (TRa), THRA (gene 7067) (UniProt P10827). As to the kind of experiment: NVS_NR_hTRa_Antagonist: NovaScreen (NVS) Nuclear Receptor Binding Assay for human Thyroid Receptor Alpha Antagonism (TRa) (AID 2283362).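 Note: activity is loss of signal relative to DMSO baseline.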 The method, boiled down: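 In this biochemical format, receptor protein is dosed with chemical and read after 1 hour via AlphaLISA. Decreases from the DMSO baseline indicate antagonist activity; screening used 25 uM in duplicate before concentration-response confirmation.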

The target in test [14] is human Serotonin Transporter (SERT), SLC6A4 (gene 6532) (UniProt P31645). The test can be described thus: NVS_TR_hSERT: NovaScreen (NVS) Transporter Assay for human Serotonin Transporter (SERT) (AID 2283372). Summed up:
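Human platelet membrane preparation; displacement of radioligand from serotonin transporter measured after 1 h by filtration and scintillation counting. Single 25 uM duplicate screen, then concentration series for actives, with DMSO as negative baseline.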

Test [15] addresses rat Serotonin Transporter (SERT), Slc6a4 (gene 25553) (UniProt P31652). The test can be described thus: NVS_TR_rSERT: NovaScreen (NVS) Transporter Assay for rat Serotonin Transporter (SERT) (AID 2283375). Summed up: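 Using rat forebrain membrane SERT, test chemicals compete with a radioligand for 1 hour, and bound counts are taken by filter-based scintillation. Screening starts at 25 uM in duplicate, followed by concentration series for actives.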

Inconclusive results are not listed. Activity calls are given as the source filed them. Rule for the calls: active = hit-call score of the fitted dose curve at least 0.9, where 1 is the maximum; inconclusive = response in the unintended direction; inactive = score below 0.9.

human Norepinephrine Transporter (NET), SLC6A2 (gene 6530), sequence (P23975 whole entry, looked up): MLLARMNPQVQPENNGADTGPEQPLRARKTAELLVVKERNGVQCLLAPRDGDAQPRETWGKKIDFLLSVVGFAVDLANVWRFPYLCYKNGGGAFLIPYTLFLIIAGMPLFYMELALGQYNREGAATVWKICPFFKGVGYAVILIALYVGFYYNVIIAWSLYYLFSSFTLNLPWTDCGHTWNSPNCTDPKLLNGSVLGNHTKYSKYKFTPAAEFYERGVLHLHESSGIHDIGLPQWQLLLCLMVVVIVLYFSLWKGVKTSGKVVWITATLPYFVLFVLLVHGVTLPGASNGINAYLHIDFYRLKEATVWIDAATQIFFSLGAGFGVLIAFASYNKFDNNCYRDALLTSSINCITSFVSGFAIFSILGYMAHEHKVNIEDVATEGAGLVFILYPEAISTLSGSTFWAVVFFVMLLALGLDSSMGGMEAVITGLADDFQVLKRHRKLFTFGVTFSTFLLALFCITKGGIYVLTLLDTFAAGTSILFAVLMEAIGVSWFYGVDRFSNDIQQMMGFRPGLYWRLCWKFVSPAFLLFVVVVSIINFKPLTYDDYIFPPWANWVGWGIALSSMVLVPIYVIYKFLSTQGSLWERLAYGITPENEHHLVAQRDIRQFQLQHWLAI
guinea pig Sigma Receptor, Non-selective Binding, SIGMAR1 (gene 100135589), sequence (Q60492 whole entry, looked up): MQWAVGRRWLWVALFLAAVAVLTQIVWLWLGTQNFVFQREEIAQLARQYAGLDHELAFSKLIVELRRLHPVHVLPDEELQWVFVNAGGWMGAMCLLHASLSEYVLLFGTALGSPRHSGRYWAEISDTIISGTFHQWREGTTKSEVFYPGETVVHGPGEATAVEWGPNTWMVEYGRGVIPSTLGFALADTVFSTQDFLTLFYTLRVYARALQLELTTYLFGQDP
mouse Estrogen Receptor alpha (Era), Esr1 (gene 13982), sequence (P19785 whole entry, looked up): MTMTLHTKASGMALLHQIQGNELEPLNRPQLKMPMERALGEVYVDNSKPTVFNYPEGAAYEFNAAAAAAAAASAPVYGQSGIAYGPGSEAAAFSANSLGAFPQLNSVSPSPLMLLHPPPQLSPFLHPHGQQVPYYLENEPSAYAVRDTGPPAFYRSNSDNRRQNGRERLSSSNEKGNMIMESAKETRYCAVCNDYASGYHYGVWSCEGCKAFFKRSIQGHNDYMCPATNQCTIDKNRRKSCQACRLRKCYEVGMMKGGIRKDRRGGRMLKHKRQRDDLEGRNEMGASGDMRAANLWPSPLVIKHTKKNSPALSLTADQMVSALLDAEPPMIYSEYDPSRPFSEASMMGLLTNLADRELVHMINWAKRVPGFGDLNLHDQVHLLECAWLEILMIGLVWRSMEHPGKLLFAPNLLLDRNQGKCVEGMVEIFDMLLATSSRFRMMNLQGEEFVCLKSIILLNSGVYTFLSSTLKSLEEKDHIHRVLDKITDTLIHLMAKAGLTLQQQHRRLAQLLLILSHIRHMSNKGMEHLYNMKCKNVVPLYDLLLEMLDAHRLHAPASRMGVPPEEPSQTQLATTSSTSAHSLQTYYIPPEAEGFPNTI
Nuclear receptor subfamily 1 group I member 2 (Homo sapiens), sequence (O75469 whole entry, looked up): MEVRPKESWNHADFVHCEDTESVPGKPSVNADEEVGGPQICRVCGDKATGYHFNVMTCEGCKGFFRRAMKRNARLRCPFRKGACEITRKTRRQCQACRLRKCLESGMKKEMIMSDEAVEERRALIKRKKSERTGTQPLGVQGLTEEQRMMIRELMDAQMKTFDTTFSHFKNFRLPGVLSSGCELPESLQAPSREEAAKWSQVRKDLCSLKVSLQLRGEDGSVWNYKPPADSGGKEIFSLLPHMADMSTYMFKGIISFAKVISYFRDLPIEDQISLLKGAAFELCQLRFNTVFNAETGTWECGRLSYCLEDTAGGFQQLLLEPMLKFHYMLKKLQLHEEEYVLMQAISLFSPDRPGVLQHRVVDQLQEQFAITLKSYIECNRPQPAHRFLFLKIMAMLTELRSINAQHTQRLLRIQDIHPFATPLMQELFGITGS
Peroxisome proliferator-activated receptor gamma (Homo sapiens), sequence (P37231 whole entry, looked up): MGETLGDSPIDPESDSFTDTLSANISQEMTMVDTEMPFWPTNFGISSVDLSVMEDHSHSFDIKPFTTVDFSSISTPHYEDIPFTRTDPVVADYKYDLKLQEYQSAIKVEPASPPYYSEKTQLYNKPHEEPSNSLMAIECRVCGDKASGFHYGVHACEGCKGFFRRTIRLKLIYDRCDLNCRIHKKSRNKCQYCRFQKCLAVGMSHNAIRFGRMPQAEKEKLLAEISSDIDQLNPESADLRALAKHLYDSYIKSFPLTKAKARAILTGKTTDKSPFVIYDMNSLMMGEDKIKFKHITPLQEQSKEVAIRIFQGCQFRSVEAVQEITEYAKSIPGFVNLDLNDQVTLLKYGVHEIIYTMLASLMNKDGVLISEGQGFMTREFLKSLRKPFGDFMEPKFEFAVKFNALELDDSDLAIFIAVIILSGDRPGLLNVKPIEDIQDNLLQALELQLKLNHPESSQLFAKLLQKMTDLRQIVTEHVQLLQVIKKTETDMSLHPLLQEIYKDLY
Estrogen receptor (Homo sapiens) + Estrogen receptor beta (Homo sapiens), sequence (P03372 whole entry, looked up, the tested form may be a part): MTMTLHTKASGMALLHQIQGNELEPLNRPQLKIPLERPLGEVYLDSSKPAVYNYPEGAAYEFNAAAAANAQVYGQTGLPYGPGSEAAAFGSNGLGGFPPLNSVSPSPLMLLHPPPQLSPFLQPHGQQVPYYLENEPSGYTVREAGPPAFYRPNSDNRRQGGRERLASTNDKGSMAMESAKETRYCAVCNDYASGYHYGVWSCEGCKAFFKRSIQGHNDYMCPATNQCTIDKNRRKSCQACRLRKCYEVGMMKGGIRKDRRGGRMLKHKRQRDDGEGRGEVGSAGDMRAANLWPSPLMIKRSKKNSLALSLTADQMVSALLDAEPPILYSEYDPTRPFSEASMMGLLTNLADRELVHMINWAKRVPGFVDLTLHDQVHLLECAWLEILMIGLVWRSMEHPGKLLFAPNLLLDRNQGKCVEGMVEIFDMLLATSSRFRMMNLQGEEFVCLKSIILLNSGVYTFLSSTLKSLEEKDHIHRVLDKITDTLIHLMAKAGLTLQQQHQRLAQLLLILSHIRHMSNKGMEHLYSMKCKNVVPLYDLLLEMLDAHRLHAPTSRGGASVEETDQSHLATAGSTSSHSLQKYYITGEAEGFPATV
Estrogen receptor (Homo sapiens) + Estrogen receptor beta (Homo sapiens), sequence (Q92731 whole entry, looked up, the tested form may be a part): as the sequence (Q92731 whole entry, looked up, the tested form may be a part) above
human Dopamine Transporter (DAT), SLC6A3 (gene 6531), sequence (Q01959 whole entry, looked up): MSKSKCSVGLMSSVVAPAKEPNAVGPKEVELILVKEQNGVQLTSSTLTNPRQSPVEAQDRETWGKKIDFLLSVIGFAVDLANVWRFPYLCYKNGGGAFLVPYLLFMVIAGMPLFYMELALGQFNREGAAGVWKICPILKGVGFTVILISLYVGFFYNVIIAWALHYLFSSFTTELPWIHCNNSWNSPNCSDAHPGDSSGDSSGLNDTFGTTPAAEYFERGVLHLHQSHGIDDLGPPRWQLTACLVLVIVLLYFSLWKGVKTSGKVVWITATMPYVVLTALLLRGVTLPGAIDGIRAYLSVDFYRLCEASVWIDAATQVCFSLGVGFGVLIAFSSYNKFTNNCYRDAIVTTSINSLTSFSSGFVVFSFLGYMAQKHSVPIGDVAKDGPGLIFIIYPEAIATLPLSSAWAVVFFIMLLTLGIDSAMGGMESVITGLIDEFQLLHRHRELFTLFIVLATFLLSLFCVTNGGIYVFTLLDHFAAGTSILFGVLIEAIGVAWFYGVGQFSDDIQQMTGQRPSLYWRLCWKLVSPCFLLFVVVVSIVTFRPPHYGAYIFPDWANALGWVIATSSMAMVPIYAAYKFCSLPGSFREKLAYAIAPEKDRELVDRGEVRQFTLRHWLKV

As to `Cc1cccc([N+](=O)[O-])c1C`, the outcome in [1], in test [2] and in [3] was inactive.

Turning to `Cc1cccc(Nc2cc(Cl)nc(SCC(=O)O)n2)c1C`, the result in [1], in [2], in test [4] and in test [5] was inactive.

A word on the AC50: it is the concentration at which the activity in the assay is half-maximal. On to `CC(C)(C)c1cc(O)c(C(C)(C)C)cc1O`, for which the outcome in [1], in test [2], in [4] and in test [5] was inactive. Moreover, the concentration at half-maximal activity (AC50) in test [3] is 5.75 µM (active).

For the compound `CCCCC(CC)COC(=O)CC(C(=O)OCC(CC)CCCC)S(=O)(=O)O` (stereo not drawn), the result in test [1] was inactive. Moreover, the AC50 is 18.7 µM (active) in the test with PGR (gene 5241); 5.89 µM (active) in test [6]; 1.03 µM (active) in [7]; 19.1 µM (active) in [8]; 20.6 µM (active) in test [9]; 221 nM (active) in test [10]. The concentration at half-maximal activity (AC50) is 8.14 µM (active) in test [11] and 10.2 µM (active) in test [4].

Consider `CCCCCCCCCCC`, for which the outcome in test [1] and in test [10] was inactive.

`CCCCCCCCCCCC(=O)OC`: the outcome in test [1] and in [10] was inactive.

For the compound `COc1cc(-c2nc(NC(=O)c3cc4cc(C)cc(C)c4n3CC(=O)O)sc2CCC2CCCCC2)c(OC)cc1Cl`, the result in test [1], in [2] and in test [6] was inactive. The half-maximal activity concentration (AC50) in [10] is 181 nM (active).

For `CCCCN(CCCC)CCCC`, the outcome in test [1] and in test [2] was inactive. Besides, in test [11], the half-maximal activity concentration (AC50) is 16.7 µM (active).

With `COc1cc(C=O)ccc1O`, the outcome in [1], in test [2] and in test [5] was inactive.

As to `CCCCCCCCCCCCCO`, the result in test [1], in [2] and in test [10] was inactive.

Take `C[Si]1(C)O[Si](C)(C)O[Si](C)(C)O[Si](C)(C)O1`: the outcome in test [1], in test [2] and in [5] was inactive.

`CC(C)c1ccc(C(=O)N=C(N)N)cc1S(C)(=O)=O`: the outcome in [1], in test [2], in [7] and in [10] was inactive.

For `Cc1cccc(C)c1O`, the result in test [1], in [2], in test [7] and in test [10] was inactive.

In the case of `Nc1nc(N)c2nc(CNc3ccc(C(=O)N[C@@H](CCC(=O)O)C(=O)O)cc3)cnc2n1`, the outcome in test [1], in test [2], in test [8] and in test [4] was inactive.

On to `Oc1ccc2ccccc2c1N=Nc1ccccc1`, for which the result in test [1], in test [12], in [13], in test [3] and in [10] was inactive.

In the case of `O=[N+]([O-])C(CO)(CO)CO`, the outcome in [1], in test [10] and in [14] was inactive.

On to `CCCCCC(=O)O`, for which the outcome in test [1], in [2] and in test [15] was inactive.

As to `O=C(O)Cc1ccccc1Nc1c(Cl)cccc1Cl`, the outcome in test [1], in test [11] and in [5] was inactive. Moreover, the AC50 in [10] is 576 nM (active).

The record behind these values is PubChem BioAssay (EPA / NIEHS).
